Laboratory results from ChEMBL document CHEMBL3988442, “University of Dundee, Small-Polar-MMV Screening Library” (2021).
For some assays here: Results with a measured potency or affinity are listed apart.

Tests used:
Parameters in all cases: scale not given: direction of the effect not stated beside the values
[1] = molecular target: Protein translocase subunit SecA (Escherichia coli (strain K12)) (UniProt P10408); test: Assay to Identify E. coli SecA ATPase Inhibitors; format: functional; conditions: 30 µM
Protein translocase subunit SecA (Escherichia coli (strain K12)), sequence (P10408 whole entry): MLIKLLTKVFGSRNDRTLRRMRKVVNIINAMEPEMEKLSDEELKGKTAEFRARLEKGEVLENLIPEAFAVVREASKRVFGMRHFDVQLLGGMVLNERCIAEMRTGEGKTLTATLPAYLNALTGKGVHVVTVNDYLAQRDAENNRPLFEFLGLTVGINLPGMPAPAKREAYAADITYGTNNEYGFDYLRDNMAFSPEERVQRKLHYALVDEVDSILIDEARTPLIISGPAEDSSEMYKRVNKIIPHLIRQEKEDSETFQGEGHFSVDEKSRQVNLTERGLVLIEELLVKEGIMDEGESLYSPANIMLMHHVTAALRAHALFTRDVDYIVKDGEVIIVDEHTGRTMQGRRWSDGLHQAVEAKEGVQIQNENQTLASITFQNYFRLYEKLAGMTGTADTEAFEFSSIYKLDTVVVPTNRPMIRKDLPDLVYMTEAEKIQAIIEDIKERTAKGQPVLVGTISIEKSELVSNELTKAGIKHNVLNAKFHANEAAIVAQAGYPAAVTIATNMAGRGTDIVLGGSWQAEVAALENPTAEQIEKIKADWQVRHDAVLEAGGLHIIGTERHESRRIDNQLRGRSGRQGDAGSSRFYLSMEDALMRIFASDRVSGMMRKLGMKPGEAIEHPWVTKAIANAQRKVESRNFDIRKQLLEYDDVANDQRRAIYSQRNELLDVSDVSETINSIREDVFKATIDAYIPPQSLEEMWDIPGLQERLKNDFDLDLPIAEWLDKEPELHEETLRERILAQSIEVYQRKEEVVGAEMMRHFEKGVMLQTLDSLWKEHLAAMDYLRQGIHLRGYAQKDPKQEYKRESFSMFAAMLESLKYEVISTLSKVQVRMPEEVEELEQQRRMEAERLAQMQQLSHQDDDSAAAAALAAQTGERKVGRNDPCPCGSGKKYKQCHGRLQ

[2] = molecular target: T1, Ubiquitin-activating enzyme e1, putative (Leishmania donovani (strain BPK282A1)) (UniProt E9BSI1); test: Leishmania donovani Ubiquitin Activating Enzyme (LdE1); format: functional; conditions: 30 µM
T1 sequence (whole entry): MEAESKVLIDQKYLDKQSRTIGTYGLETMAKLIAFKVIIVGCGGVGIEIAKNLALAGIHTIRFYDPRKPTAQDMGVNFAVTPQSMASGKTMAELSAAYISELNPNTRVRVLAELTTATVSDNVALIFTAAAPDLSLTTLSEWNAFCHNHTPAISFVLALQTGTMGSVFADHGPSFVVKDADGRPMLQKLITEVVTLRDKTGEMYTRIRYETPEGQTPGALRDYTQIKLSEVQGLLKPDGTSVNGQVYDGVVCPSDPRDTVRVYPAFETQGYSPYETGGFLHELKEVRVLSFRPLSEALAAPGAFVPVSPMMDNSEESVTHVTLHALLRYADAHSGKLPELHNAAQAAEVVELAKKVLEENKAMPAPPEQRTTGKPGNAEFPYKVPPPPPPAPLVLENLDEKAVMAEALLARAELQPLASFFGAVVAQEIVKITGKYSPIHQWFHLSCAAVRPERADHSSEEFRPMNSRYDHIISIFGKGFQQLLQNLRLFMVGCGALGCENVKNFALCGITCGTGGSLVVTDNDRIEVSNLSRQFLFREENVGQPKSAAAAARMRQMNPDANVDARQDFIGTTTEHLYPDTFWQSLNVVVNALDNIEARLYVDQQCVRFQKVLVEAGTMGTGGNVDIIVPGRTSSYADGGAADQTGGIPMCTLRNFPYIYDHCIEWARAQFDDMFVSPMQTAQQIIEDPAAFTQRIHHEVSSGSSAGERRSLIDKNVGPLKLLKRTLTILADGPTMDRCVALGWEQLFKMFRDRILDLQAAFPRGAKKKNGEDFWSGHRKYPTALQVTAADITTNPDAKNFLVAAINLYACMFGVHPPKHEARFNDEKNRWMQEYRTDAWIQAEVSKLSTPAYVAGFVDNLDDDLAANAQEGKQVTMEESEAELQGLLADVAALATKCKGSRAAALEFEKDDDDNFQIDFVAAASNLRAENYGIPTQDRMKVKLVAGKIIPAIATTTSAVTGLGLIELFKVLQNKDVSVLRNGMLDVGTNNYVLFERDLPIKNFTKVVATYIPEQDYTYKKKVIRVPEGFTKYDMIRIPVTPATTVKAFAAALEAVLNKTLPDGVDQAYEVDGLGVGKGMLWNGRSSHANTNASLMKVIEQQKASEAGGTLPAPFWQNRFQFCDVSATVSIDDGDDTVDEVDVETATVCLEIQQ

[3] = molecular target: AMP-activated protein kinase, AMPK (Homo sapiens) (UniProt P54646+O43741+P54619+Q9UGJ0+Q9Y478+Q13131+Q9UGI9); test: AMP-dependent Kinase enzyme assay. An in vitro enzyme assay that detects ADP turnover that is directly proportional to AMPK activity. This uses naive AMPK that is activated during the assay with MK-8722; format: functional; conditions: 30 µM
[4] = molecular target: Sialic acid-binding Ig-like lectin 9 (Homo sapiens) (UniProt Q9Y336); test: Hs-Siglec9 ALPHAscreen SOP 20170721; conditions: 10 µM
Sialic acid-binding Ig-like lectin 9 (Homo sapiens), sequence (Q9Y336 whole entry): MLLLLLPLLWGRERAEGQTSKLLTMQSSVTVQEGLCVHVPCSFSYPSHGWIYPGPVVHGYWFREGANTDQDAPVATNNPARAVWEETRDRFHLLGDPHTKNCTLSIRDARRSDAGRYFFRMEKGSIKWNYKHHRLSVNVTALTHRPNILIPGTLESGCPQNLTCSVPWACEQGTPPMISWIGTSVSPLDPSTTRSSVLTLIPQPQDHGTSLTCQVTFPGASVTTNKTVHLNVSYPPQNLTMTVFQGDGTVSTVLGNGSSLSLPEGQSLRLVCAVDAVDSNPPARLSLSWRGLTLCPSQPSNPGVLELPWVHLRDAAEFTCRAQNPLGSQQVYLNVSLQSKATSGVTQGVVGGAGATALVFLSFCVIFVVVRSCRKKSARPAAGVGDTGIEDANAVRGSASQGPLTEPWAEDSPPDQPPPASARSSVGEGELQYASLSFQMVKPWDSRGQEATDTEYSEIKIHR

[5] = system: Trypanosoma cruzi; test: Trypanosoma cruzi phosphomannomutase and mannose-1-phosphate guanylyltransferase assay; format: functional; conditions: 10 µM
[6] = molecular target: T2, Arginase-2, mitochondrial (Homo sapiens) (UniProt P78540); test: in vitro enzyme assay to detect the production of urea directly proportional to the activity of Arginase II; format: functional; conditions: 33.3 µM; also: in the data most compounds retested in dose-response had high values
T2 sequence (whole entry): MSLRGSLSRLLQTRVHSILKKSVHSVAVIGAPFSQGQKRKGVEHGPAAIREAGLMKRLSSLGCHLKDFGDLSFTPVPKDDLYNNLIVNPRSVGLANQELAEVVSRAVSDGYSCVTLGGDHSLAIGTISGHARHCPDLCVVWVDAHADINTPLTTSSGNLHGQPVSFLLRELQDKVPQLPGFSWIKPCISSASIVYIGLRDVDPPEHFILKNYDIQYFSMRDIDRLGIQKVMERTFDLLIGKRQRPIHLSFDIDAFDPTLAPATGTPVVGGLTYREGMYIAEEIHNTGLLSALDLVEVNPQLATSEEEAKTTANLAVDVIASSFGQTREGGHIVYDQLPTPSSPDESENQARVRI

[7] = molecular target: T3, Proteasome subunit beta (Trypanosoma cruzi) (UniProt O96673); test: Trypanosoma cruzi proteasome chymotrypsin-like activity (TcProtChymo) assay.; also: in the data most compounds retested in dose-response had high values; format: functional; conditions: 9.37 µM
T3 sequence (whole entry): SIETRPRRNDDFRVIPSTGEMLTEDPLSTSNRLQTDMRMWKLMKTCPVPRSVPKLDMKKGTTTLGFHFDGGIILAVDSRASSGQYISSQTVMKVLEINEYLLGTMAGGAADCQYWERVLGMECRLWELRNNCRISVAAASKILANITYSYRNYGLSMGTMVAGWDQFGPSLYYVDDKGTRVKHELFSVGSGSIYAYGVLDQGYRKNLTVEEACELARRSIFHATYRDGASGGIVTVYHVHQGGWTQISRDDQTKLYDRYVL

[8] = organism: Homo sapiens; test: To identify inhibition of the IFN signalling (Jak-Stat) pathway via expression of an eGFP reporter gene under the control of an IFN-stimulated response element (ISRE) containing MxA promoter.; format: functional; conditions: 30 µM
[9] = molecular target: T4, Tyrosyl-tRNA synthetase, putative (Trypanosoma cruzi (strain CL Brener)) (UniProt Q4DSP6); test: Trypanosoma cruzi tyrosyl tRNA synthetase (TcYRS) _High Tyrosine SOP; format: functional; conditions: 30 µM; also: in the data most compounds retested in dose-response had high values
T4 sequence (whole entry): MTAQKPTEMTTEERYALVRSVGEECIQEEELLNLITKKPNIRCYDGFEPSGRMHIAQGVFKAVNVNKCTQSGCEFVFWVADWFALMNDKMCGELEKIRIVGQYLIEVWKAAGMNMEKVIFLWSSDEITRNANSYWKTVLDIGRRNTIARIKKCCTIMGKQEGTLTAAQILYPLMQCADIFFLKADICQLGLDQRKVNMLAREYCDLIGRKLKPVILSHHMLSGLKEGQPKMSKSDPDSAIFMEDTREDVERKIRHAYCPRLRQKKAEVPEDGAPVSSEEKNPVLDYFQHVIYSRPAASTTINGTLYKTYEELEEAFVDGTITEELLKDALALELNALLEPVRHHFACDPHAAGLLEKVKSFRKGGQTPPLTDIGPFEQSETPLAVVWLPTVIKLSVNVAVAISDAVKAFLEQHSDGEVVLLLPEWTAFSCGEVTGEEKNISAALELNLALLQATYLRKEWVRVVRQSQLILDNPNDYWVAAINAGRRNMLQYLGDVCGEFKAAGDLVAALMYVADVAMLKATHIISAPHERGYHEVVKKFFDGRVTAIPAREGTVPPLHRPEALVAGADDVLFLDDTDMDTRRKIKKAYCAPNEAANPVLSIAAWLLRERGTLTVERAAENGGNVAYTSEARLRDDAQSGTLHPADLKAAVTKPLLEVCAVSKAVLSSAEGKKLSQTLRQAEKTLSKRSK

[10] = molecular target: T4, Tyrosyl-tRNA synthetase, putative (Trypanosoma cruzi (strain CL Brener)); test: Trypanosoma cruzi tyrosyl tRNA synthetase (TcYRS) SOP; format: functional; conditions: 30 µM
[11] = molecular target: Chromo domain-containing protein 1 (Saccharomyces cerevisiae (strain ATCC 204508 / S288c) (Baker's yeast)) (UniProt P32657); test: ScCHD-1 Enzyme Inhibition Assay; format: functional; conditions: 30 µM; also: in the data most compounds retested in dose-response had high values
Chromo domain-containing protein 1 (Saccharomyces cerevisiae (strain ATCC 204508 / S288c) (Baker's yeast)), sequence (P32657 whole entry, the tested form may be a part): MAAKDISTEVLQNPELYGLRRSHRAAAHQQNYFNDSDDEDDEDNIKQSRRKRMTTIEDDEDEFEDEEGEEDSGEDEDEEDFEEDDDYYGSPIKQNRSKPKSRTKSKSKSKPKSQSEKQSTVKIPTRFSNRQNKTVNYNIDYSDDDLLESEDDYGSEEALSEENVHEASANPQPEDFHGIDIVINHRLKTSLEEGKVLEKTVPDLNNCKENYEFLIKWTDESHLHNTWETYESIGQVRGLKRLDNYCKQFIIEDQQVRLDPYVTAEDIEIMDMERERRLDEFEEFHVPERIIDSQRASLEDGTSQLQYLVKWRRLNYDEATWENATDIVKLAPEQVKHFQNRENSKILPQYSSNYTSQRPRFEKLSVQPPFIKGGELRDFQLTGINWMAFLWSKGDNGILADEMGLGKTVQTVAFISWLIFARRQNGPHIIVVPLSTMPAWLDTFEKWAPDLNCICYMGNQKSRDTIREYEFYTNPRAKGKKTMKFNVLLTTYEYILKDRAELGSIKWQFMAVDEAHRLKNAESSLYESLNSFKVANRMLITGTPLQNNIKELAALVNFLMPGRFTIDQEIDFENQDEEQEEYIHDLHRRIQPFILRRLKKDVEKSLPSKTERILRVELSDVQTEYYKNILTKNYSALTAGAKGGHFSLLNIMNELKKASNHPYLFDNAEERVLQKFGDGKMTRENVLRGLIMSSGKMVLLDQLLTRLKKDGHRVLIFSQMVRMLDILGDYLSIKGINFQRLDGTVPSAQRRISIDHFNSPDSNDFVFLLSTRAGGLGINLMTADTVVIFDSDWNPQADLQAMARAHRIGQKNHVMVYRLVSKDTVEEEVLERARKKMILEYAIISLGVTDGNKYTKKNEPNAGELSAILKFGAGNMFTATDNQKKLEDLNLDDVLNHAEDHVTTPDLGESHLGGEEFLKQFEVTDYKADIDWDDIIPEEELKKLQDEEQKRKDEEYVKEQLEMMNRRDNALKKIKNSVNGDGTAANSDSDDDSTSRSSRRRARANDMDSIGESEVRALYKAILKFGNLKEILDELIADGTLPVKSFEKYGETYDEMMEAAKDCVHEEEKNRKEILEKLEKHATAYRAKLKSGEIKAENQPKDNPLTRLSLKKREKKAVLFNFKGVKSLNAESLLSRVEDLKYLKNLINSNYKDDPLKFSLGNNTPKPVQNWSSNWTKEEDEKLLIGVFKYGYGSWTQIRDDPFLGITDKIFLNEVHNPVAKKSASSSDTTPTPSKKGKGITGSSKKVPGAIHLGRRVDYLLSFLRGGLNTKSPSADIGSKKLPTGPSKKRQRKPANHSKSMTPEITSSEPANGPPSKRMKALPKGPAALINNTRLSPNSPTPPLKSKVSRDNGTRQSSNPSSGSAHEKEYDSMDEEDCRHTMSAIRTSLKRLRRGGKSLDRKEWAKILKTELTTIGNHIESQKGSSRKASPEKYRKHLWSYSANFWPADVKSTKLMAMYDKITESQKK

Compound	Percent Effect [1] [%]	Percent Effect [2] [%]	Percent Effect [3] [%]	Percent Effect [4] [%]	Percent Effect [5] [%]	Percent Effect [6] [%]	Percent Effect [7] [%]	Percent Effect [8] [%]	Percent Effect [9] [%]	Percent Effect [10] [%]	Percent Effect [11] [%]
CC(Cn1cccn1)NC(=O)Nc1ccc(F)cc1 (configuration not stated)	0.465	6.94	-0.867	-4.43	-5.15	1.77	22.1	9.63	1.05	0	-1.51
O=C(NCCCN1CCCC1=O)Nc1ccc(Br)cc1Cl	-4.26	-4	3.31	6.15	3.14	-3.7	7.02	8.83	0	2.56	-2.19
Cc1c(I)cccc1C(=O)NCC1(CO)CC1	-4.35	13.5	-3.32	13.5	7.14	0.952	1.38	-9.36	0.529	14.6	-4.29
CS(=O)(=O)NC1CCN(C(=O)NCCc2ccccc2F)CC1	-4.12	8.11	-6.29	9.26	2.14	2.03	12	10.3	6.93	25.6	-11.2
COc1ccc(CCN2CCN(C(=O)c3scnc3C)CC2)cc1	-2.7	10.5	2.58	0.569	3.8	-3.55	16	-22.1	6.38	10.4	-3.62
CC(=O)N(Cc1noc(C2CC2)n1)C1CCN(Cc2cccnc2)C1 (configuration not stated)	-2.68	13.5	-6.59	0.785	-1.76	-0.185	2.51	12.5	4.95	18.3	-7.09
Cc1ccsc1CNC(=O)NC1CCCc2c1cnn2CCO (configuration not stated)	-6.41	2.67	2.26	2.19	-1.27	-3.12	13.4	-12.2	6.01	18.5	-4.15
CCn1nc(C)cc1C(=O)Nc1cc(F)ccc1OCC1CCCO1 (configuration not stated)	-3.27	2.6	19.7	7.39	0.686	-0.21	9.78	34	4.76	9.41	-11.3
Cc1ccc(S(=O)(=O)NC2CNC(=O)C2)cc1C (configuration not stated)	-5.32	8.22	-5.53	-8.87	0.588	1.82	3.9	-1.25	7.53	12.5	-3.53
Cc1ccccc1CS(=O)(=O)CC(=O)NCc1ccccc1F	-3.68	7.89	11.2	7.68	0.292	3.55	10.6	31	4.25	13	-2.75
CCn1cnnc1CNC(=O)c1ccc(Cl)cc1F	-2.15	16.5	-1.73	3.58	0.103	-6.24	16.6	5.91	9.38	17.7	-13.8
CC(CNCc1ccc(Cl)c(Cl)c1)Oc1ccccn1 (configuration not stated)	-2.19	12	0.69	-3.31	4.91	-7.22	20.5	26.5	6.35	10.3	-11.8
c1cnc(NCc2noc3c2CN(C2CCOCC2)CC3)nc1	-4.67	18.7	-2.09	-2.32	3.86	-46.8	15.7	-2.62	7.29	22.5	-7.21
c1ccc(CCN2CCOC(Cn3cccn3)C2)nc1 (configuration not stated)	-6.2	5.2	-1.28	6.84	7.54	1.05	3.15	5.5	3.81	11.8	-7.53
NC(=O)c1csc(C(=O)N2CCCCC2Cn2cccn2)c1 (configuration not stated)	-5.35	13.5	1.44	6.12	-0.279	-3.88	0.539	16.2	5.94	13.4	1.19
CC(C)c1nccn1C1CCCN(C(=O)c2cnc[nH]2)C1 (configuration not stated)	-5.4	10.5	-5.59	16.2	5.32	0.719	10.1	-0.618	5.42	16.1	-3.38
COc1cccc(CN(C)C(=O)CSc2ccc3c(c2)OCCO3)c1	-7.29	-10.5	15.3	0.77	-0.876	-2.37	6.62	6.47	-4.25	-15.6	0.365
CN(C)[C@@H]1CCN(c2ncccn2)[C@H]1Cc1ccccc1	-5.52	5.2	0.378	3.63	2.06	-1.38	8.65	-3.26	2.15	6.17	1.34
CN1CCOC(CNCc2coc(-c3ccccc3)n2)C1 (configuration not stated)	0.225	12.7	-7.36	-10.7	-5.57	7.22	8.6	24.4	6.4	13.9	-5.22
Cc1nc[nH]c1CN1C[C@@H]2CC[C@H](C1)N(C(=O)CCc1cnn(C)c1)C2	-1.58	6.94	-9.43	16.8	4.96	29.1	5.09	-11.8	2.1	7.69	-1
CS(=O)(=O)c1ccc(OCCNCc2cccc(F)c2)cc1	-6.14	0	1.51	6.7	3.57	-0.798	4.02	3.81	8.33	13.6	3.19
COc1ccc(C(=O)N(Cc2cnn(C)c2)C(C)C)cc1Br	-4.7	0	-7.42	8.74	6.44	-2.52	-1.61	-4.21	2.46	11.1	-4.6
